From PubChem BioAssay come the findings set out here.

Calls of active or inactive are those of the source. Unless noted, the rule behind the calls is not given here.

Assay [1] in a line: HepG2 liver cancer cell viability effects, profiling panel, resazurin fluorescence, 24 h, PK04 Diversity Set (AID 1172). Note: test concentration not given here. The note with it: higher = more signal. A general note: Resazurin is reduced to fluorescent resorufin, in cell work by metabolically active cells.
A short description of assay [2]: basal S. cerevisiae growth modulation, no modifier, primary screen, OD600, strain BY4716, 24 h, basal condition (AID 1173). The note with it: OD600, 24 h, higher = more signal, called active from +8 up or from −8 down.
Assay [3] can be described thus: MM1S myeloma cell viability, profiling panel, resazurin fluorescence, basal, 24 h, PK04 Diversity Set (AID 1174).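 Note: MM1S multiple myeloma cell line; test concentration not given here.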 Conditions: higher = more signal, called active from +8 up or from −8 down.
The target in assay [4] is Dihydroorotate dehydrogenase (quinone), mitochondrial (Plasmodium falciparum (isolate 3D7)) (UniProt Q08210). In words: PfDHODH enzyme inhibitors, primary screen, biochemical, C-terminal His tag, absorbance 600 nm (AID 1175).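 Note: recombinant parasite enzyme with a five histidine tag at its C terminus; test concentration not given here.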 Conditions: DCIP absorbance 600 nm, higher = more signal, called active from +8 up or from −8 down.
Assay [5] can be described thus: P. aeruginosa biofilm formation inhibitors, primary screen, strain PAO1, LB-PBS medium, absorbance 600 nm (AID 1176). Note: test concentration not given here. The note with it: P. aeruginosa PAO1 growth/biofilm, A600, 12 h; higher = more signal.
Assay [6] in a line: S. cerevisiae RM11-1a growth modifiers, primary screen, strain RM11-1a, OD600, basal, 24 h (AID 1177).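 Note: cultures grown under basal conditions with no added stressor; test concentration not given here.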 The note with it: OD600, 24 h, higher = more signal, called active from +8 up or from −8 down.
A short description of assay [7]: E. coli acrAB mutant growth effects, primary screen, E. coli filamentation inducers, strain DRC39, OD650, 24 h (AID 1178).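 Note: growth measured as culture turbidity by optical density at 650 nm; test concentration not given here.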 The note with it: higher = more signal, called active from +8 up or from −8 down.
Assay [8] is described as follows: E. coli acrAB mutant growth effects, primary screen, E. coli filamentation inducers, strain DRC39, OD650, 48 h (AID 1179).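 Note: screen aims at cell division blockers that make cells filament.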 Conditions: E. coli DRC39 delta-acrAB growth, higher = more signal, called active from +8 up or from −8 down.
Assay [9] in a line: RPMI8226 myeloma cell viability, profiling panel, resazurin fluorescence, basal, 24 h, PK04 Diversity Set (AID 1180).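 Note: RPMI8826 multiple myeloma cell line at 5000 cells per well; test concentration not given here.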 Conditions: higher = more signal.
Assay [10] deals with E3 ubiquitin-protein ligase XIAP (Homo sapiens) (UniProt P98170). The experiment in a line: XIAP binders, primary screen, biophysical, small-molecule microarray, fluorescence 635 nm (AID 1181).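 Note: score merges 667 nm emission and signal to noise over triplicate slides.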 The note with it: small-molecule microarray binding, higher = more signal.
E3 ubiquitin-protein ligase XIAP (Homo sapiens), sequence (P98170 whole entry, looked up): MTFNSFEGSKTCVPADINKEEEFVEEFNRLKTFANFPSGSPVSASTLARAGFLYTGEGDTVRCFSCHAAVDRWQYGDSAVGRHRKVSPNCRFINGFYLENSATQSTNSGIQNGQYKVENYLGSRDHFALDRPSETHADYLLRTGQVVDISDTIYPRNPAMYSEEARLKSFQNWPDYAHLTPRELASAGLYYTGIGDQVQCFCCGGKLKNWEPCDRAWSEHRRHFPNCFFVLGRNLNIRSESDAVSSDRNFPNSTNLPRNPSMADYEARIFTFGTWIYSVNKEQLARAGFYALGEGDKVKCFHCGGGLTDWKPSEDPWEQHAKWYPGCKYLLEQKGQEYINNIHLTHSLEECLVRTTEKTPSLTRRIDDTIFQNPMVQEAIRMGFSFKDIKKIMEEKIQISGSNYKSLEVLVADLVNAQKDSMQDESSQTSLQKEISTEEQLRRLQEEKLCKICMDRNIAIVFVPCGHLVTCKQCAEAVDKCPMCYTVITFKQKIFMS

Dihydroorotate dehydrogenase (quinone), mitochondrial (Plasmodium falciparum (isolate 3D7)), sequence (Q08210 whole entry, looked up): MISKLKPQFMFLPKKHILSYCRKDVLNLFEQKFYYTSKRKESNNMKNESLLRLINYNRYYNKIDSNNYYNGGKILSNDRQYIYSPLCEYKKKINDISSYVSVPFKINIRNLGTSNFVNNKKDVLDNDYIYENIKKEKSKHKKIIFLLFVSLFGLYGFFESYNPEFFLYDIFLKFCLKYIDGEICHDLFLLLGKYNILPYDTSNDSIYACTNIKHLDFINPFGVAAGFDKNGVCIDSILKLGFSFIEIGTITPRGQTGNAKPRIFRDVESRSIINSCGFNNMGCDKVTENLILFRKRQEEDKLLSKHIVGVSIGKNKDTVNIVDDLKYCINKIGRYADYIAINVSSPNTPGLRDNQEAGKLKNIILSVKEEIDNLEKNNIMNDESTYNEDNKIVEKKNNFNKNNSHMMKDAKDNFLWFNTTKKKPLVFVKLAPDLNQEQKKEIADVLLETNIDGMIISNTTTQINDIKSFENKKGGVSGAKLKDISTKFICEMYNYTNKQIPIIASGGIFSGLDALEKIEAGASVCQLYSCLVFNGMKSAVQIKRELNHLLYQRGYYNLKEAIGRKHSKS

`COc1ccc(COC(=O)NN=C2C[C@@H](O)[C@@H](O)[C@@H]3[C@@H]4C(=O)N(c5ccc(F)cc5F)C(=O)[C@@H]4CC[C@H]23)cc1`: the z-score was -0.238 in [1]; -0.291 (inactive) in assay [2]; 0.317 (inactive) in [3]; 0.307 (inactive) in [5]; -0.461 (inactive) in assay [6]; -0.0692 (inactive) in assay [7]. The z-score was 0.138 (inactive) in assay [8] and 0.643 in assay [9]. The values for the composite z-score in assay [4] and in assay [10] were 0.0067 (inactive) and 0.0674, respectively.

In the case of `CC=CC1=C(CO)C(=O)[C@@H]2O[C@@H]2C1=O`, the z-score in assay [1] is -0.714; in [2], -1.37 (inactive); in [3], -1.58 (inactive); in assay [5], 0.827 (inactive); in assay [6], -1.22 (inactive); in [7], 0.246 (inactive). Moreover, the z-score in assay [8] is 0.537 (inactive); in assay [9], -0.875. For the same compound, the composite z-score in assay [4] was 0.324 (inactive); in assay [10] it was -0.0498.

On to `O=C1C=C[C@@H](O)[C@@H]2[C@@H]3C(=O)N(C[C@@H]4CCCO4)C(=O)[C@@H]3CC[C@@H]12`, for which the z-score is 0.111 in [1]; 0.499 (inactive) in assay [2]; 0.561 (inactive) in assay [3]; -0.425 (inactive) in assay [5]; 0.0539 (inactive) in assay [6]; 0.117 (inactive) in assay [7]. For the same compound, the z-score was -0.282 (inactive) in [8] and 0.91 in assay [9]. For the same compound, the composite z-score was -0.0546 (inactive) in assay [4] and 0.0032 in assay [10].

For `CO[C@H](C1CCCCC1)[C@H](C)C=CCC(=O)OCCCc1ccccc1`, the z-score in assay [1] was 0.159; in assay [2] it was 0.878 (inactive); in assay [3], 0.227 (inactive); in assay [5] it was -0.315 (inactive); in [6] it was 1.63 (inactive); in [7], -0.778 (inactive). The z-score in assay [8] is -0.417 (inactive); in assay [9], -0.0411. The composite z-score in [4] was 0.503 (inactive); in [10], -0.193.

With `COC(=O)CC=C[C@@H](C)[C@@H](C=NOC[C@H]1O[C@H](c2ccccc2)C=C[C@@H]1Oc1ccc(OC)cc1)OC`, the z-score is 0.167 in assay [1]; 0.805 (inactive) in assay [2]; 0.0784 (inactive) in assay [3]; 0.335 (inactive) in assay [5]; 0.065 (inactive) in assay [6]; 0.0177 (inactive) in [7]. Also, the z-score in assay [8] was -0.0331 (inactive); in [9], 0.264. In addition, the composite z-score in assay [4] is 0.388 (inactive); in assay [10], 0.127.

With `COc1cccc([C@H]2Oc3ccc(OC)cc3C(=NO[C@H](C)c3cn([C@H](CO)Cc4ccccc4)nn3)[C@@H]2O)c1`, the z-score is -0.26 in assay [1]; 0.723 (inactive) in assay [2]; -0.328 (inactive) in [3]; 0.417 (inactive) in [5]; -1.11 (inactive) in [6]; 0.753 (inactive) in assay [7]. The z-score in assay [8] is 0.571 (inactive); in [9], 0.249. Further, the results for the composite z-score in [4] and in assay [10] were -0.755 (inactive) and -0.278, respectively.

On to `CCCNC(=O)OC[C@H]1O[C@H](CCON=C(C)CCN2CCc3nc(CC)c(CC)cc3C2)C=C[C@@H]1Oc1ccc(OC)cc1`, for which the z-score is -1.09 in [1]; -0.139 (inactive) in assay [2]; -1.45 (inactive) in assay [3]; -0.598 (inactive) in assay [5]; 0.02 (inactive) in [6]; -1.13 (inactive) in [7]. Also, the z-score is -1.53 (inactive) in assay [8] and 0.622 in assay [9]. The composite z-score in assay [4] is 0.358 (inactive); in [10] it was -0.0559.

For the compound `O=C1[C@H]2[C@H]3[C@H](O)[C@H](O)CC(=NOCc4ccccc4)[C@@H]3CC[C@H]2C(=O)N1c1ccc(F)cc1F`, the z-score is 0.0979 in assay [1]; -0.584 (inactive) in assay [2]; 0.253 (inactive) in [3]; 0.86 (inactive) in [5]; -2.15 (inactive) in assay [6]; -0.018 (inactive) in assay [7]. Also, the values for the z-score in assay [8] and in [9] were -0.714 (inactive) and -1.19, respectively. The composite z-score in [4] was -1.42 (inactive); in assay [10], -0.0563.

`CO[C@@H]1COC(=O)[C@@H](C)COC(=O)[C@@H](C)NC(=O)CC=C[C@@H]1C`: the z-score in assay [1] is -0.373; in assay [2], -0.792 (inactive); in [3], 1.2 (inactive); in assay [5], -0.136 (inactive); in assay [6], -1.99 (inactive); in [7], -0.98 (inactive). The z-score was -1.13 (inactive) in assay [8] and 0.635 in assay [9]. Besides, the composite z-score is -4.92 (inactive) in assay [4] and -0.271 in assay [10].

In the case of `COc1ccc(COC(=O)NN=C2C[C@@H](O)[C@@H](O)[C@@H]3[C@@H]4C(=O)N(c5cccc(Oc6ccccc6)c5)C(=O)[C@@H]4CC[C@@H]23)cc1`, the z-score was 0.702 in assay [1]; 0.968 (inactive) in assay [2]; 0.106 (inactive) in assay [3]; -0.282 (inactive) in assay [5]; 1.65 (inactive) in [6]; -0.401 (inactive) in [7]. The figures for the z-score in assay [8] and in [9] were -0.587 (inactive) and 0.45, respectively. Besides, the composite z-score was 0.861 (inactive) in assay [4] and -0.22 in assay [10].

Turning to `COC(=O)CC=C[C@@H](C)[C@H](OCc1cccc(-c2ccccc2)c1)C1CCCCC1`, the z-score in assay [1] was -0.307; in assay [2], -0.0348 (inactive); in [3] it was 0.45 (inactive); in assay [5], -0.409 (inactive); in assay [6] it was 1.82 (inactive); in assay [7] it was -0.933 (inactive). Further, the figures for the z-score in [8] and in [9] were -0.661 (inactive) and 0.403, respectively. In addition, the composite z-score in assay [4] was -3.69 (inactive); in assay [10] it was -0.267.

As for `CO[C@H]1COC(=O)CCC[C@@H](C)[C@H](OC)COC(=O)[C@@H]2CCCN2C(=O)CC=C[C@@H]1C`, the z-score in [1] is -0.145; in [2], -0.723 (inactive); in [3], 0.435 (inactive); in [5] it was -1.04 (inactive); in [6], -1.04 (inactive); in assay [7] it was -0.367 (inactive). Besides, the values for the z-score in [8] and in [9] were -0.459 (inactive) and 0.826, respectively. Moreover, the composite z-score is -0.44 (inactive) in [4] and -0.135 in assay [10].

In the case of `CC(CCC(=O)OC[C@H]1O[C@H](C#Cc2ccccc2)C=C[C@@H]1Oc1ccc(C)cc1)=NO[C@H](C)c1cn([C@H](CO)Cc2ccccc2)nn1`, the z-score is 0.151 in assay [1]; 0.815 (inactive) in assay [2]; -0.0044 (inactive) in [3]; 0.463 (inactive) in assay [5]; 1.78 (inactive) in assay [6]; 0.348 (inactive) in assay [7]. Also, the z-score in [8] is -0.0348 (inactive); in assay [9] it was 0.274. For the same compound, the composite z-score in assay [4] is 1.1 (inactive); in assay [10], 0.0191.
